Shown is part of a subset that was picked to be rich in hits.
AMA1-RON2 inh: AMA1-RON2 (P. falciparum) interaction inhibition; AlphaScreen AMA1-biotinylated RON2 peptide binding; actives 0.2% (n = 360,000); Potency, µM (doses to about 58.2 µM), for the others: top-dose activity change, negative = inhibition, usual class: inhibitors; AID 720542;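 note: potency is the fitted concentration of half-maximal effect; 0% = vehicle wells and -100% = peptide control; nearly all actives have a fitted effect of over 45% in size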
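AMA1 (3D7) with his tag at 25 nM final met compounds first, then biotinylated RON2 peptide at 25 nM; detection used donor plus acceptor beads, 10 µg/mL apiece, read by AlphaScreen after 30 min at room temperature.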
AmpC inh detg: inhibitors of E. coli AmpC beta-lactamase with detergent | AID 485294 | actives 0.041% (n = 370,000) | Potency, µM (doses to about 114 µM), without a hit: at the highest dose activity change, negative = inhibition, most hits filed as inhibitors | AmpC hydrolysis of nitrocefin, absorbance 480 nm, 0.01% Triton;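 note: potency is the fitted concentration of half-maximal effect; 0% = no-compound wells and -100% = no-enzyme wells; nearly all actives have a fitted effect of over 25% in size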
Target sequence (P00811 whole entry, looked up): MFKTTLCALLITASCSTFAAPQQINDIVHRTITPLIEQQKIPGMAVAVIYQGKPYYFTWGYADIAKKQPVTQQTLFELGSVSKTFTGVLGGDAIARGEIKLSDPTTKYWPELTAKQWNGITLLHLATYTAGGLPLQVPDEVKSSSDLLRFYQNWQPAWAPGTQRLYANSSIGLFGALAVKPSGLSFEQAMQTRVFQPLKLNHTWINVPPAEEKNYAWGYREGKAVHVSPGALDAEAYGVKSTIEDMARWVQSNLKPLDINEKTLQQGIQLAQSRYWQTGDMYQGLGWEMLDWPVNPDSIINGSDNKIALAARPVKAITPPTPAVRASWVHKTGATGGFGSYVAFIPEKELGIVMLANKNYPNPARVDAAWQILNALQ
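AmpC (5.3 nM in the dispensed reagent) in 20 mM phosphate pH 7.0 with 0.01% (detergent screen) or 0.0001% Triton X-100 was preincubated with compounds for 15 min at room temperature. Nitrocefin was then added from an 800 uM solution, and hydrolysis was followed at 480 nm.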
AmpC inh no detg: inhibitors of E. coli AmpC beta-lactamase without detergent; actives 0.52% (n = 330,000); AmpC nitrocefin hydrolysis, absorbance 480 nm, 0.0001% Triton; Potency, µM (highest dose often 57.1 µM), without a hit: at the highest dose activity change, negative = inhibition, actives largely listed as inhibitors;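 note: potency is the fitted concentration of half-maximal effect; plate controls were no compound for no effect and no enzyme for full effect; nearly all actives have a fitted effect of over 20% in size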
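20 mM phosphate pH 7.0 + 0.01% (detergent screen) or 0.0001% Triton X-100; 5.3 nM AmpC reagent; cpd preinc 15 min RT; nitrocefin (800 uM stock) to start; A480 q20 s × 4 min; Activity was normalised to no-enzyme and no-compound control wells.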
Shiga toxin inh: inhibitors of Shiga toxin in Vero cells; Vero cells, Shiga toxin protein synthesis inhibition reporter; inhibition, % at 38.7 µM; actives 9.2% (n = 290,000); in the data active = inhibition mostly above about 28%, no sharp cut-off; inactive = mostly below about 43%; note: 0% is about no effect
SARS PLpro yeast: blocks SARS-CoV papain-like protease in a yeast assay | S. cerevisiae expressing SARS-CoV PLpro, growth rescue | Potency, µM (highest dose often 32.9 µM), for inactives: at the highest dose activity, positive = growth rescue, most hits filed as activators | actives 0.19% (n = 330,000) | AID 485353; calls by dose curve; note: potency is the fitted concentration of half-maximal effect; 0% is about no effect; nearly all actives have a fitted effect of over 55% in size
Cycloheximide cs: counter-screen for Shiga toxin inhibitors: cycloheximide protein synthesis inhibition. cell reporter, cycloheximide protein synthesis inhibition counterscreen. actives 12% (n = 300,000). max response, %; in the data active = max response mostly above about 13%, no sharp cut-off; inactive = mostly below about 14%; note: read at 38.3 µM for the half of the compounds with a filed dose; 0% is about no effect
An asterisk follows results filed as active; ? = inconclusive; . = no result shown; + = active, no number; [ ] = dose if it differs, or a comment. Unless noted, calls come from the whole dose curve; as a rule, active = well fitted curve in the direction sought with a large enough effect; inconclusive = small, poorly fitted or top-dose-only effect, or another doubt; inactive = no such curve, though single readings can be large; an effect the other way counts as inactive or inconclusive.

SMILES	AMA1-RON2 inh	AmpC inh detg	AmpC inh no detg	Shiga toxin inh	SARS PLpro yeast	Cycloheximide cs
CC(=O)Nc1ccc(N2CCCC(C)C2)c([N+](=O)[O-])c1 (centres undefined)	-15.2%	5.3%	-0.3%	-7.6	-2.2%	-9.0
OCCNC(=S)Nc1ccc2c(c1)OCCO2	1.8%	-11.5%	-5.9%	19.0	0.3%	2.1
O=C(CSc1ncnc2nc[nH]c12)c1ccc([N+](=O)[O-])cc1	27.6%	5.5%	-45.3%	-1.9	0.0%	1.5
CCCN(CC(=O)Nc1ccccc1OC)C(=O)C1CCCC1	-6.4%	0.0%	-3.1%	.	9.1%	.
COc1ccc(NS(=O)(=O)c2c(C)cc(C)cc2C)cc1	-0.9%	0.3%	-2.2%	-7.2	-16.4%	4.2
CCOC(=O)Cc1c(C)nc2c(-c3ccccc3)cnn2c1C	50.5%	-6.5%	139.5%	46.6	-0.1%	36.0*
Cc1c(NC(=O)COc2ccccc2Cl)c(=O)n(-c2ccccc2)n1C	-5.6%	?	-9.5%	.	-14.4%	.
COC(=O)c1ccc(C)c(-n2c(=O)n(Cc3ccccc3)c(=O)c3[nH]cnc32)c1	-2.4%	1.0%	-16.3%	0.9	0.1%	-5.2
CCCCNC(=O)CNC(=O)c1nn(-c2ccc(OC)cc2)c(=O)c2ccccc12	5.0%	-7.0%	-7.2%	-4.7	0.7%	-2.7
COc1ccc(-n2nc([N+](=O)[O-])c(=NCCc3ccc(C)cc3)n2O)cc1	?	-6.4%	-7.5%	46.7	-5.0%	5.3
CCOC(=O)N1CCC(=NNC(=O)c2ccccc2F)CC1	24.4%	-0.8%	-17.5%	25.3*	3.8%	49.0*
Clc1cccc(N2CCN(Cc3nc(-c4ccccc4)no3)CC2)c1	-9.9%	?	10µM*	2.0	-20.4%	7.7
N#C/C(=C\c1ccc2c(c1)OCCO2)C(=O)NC1CCCCC1	-7.1%	9.6%	2.0%	23.9	?	39.1*
COc1ccc(CCNC(=O)COC(=O)/C=C/c2ccc(OCC#N)c(OC)c2)cc1	17.1%	-4.9%	-22.3%	5.7	9.0%	-0.9
COc1ccc(NC(=O)c2cccc(Oc3ccccc3)c2)cn1	-2.9%	-7.7%	-18.0%	81.1*	-4.7%	33.1*
COc1ccc(C2C(O)C(c3c[nH]c4ccccc34)=NN2C(=O)CCl)cc1 (centres undefined)	-8.5%	-1.4%	-13.0%	-5.5	4.5%	8.3
O=C(Nc1cccc(F)c1)c1ccc2c(c1)OCCO2	1.9%	-2.2%	-40.2%	86.8*	-0.4%	43.4*
CSCCC(=O)N1CCC(n2nccc2NC(=O)c2ccc3c(c2)OCO3)CC1	3.3%	0.2%	-20.8%	65.1*	-7.5%	54.2*
CCOC(=O)c1c(NCc2ccc3c(c2)OCO3)c2ccccc2[nH]c1=O	-18.1%	?	-43.0%	10.2	-5.8%	19.2*
CC(/C=N/NC(=O)c1n[nH]c2c1CCC2)=C\c1ccccc1	42.6%	3.4%	?	79.5	2.4%	31.6
CCOC(=O)c1ccc(NC(=O)c2cccc(S(=O)(=O)N3CCOCC3)c2)cc1	1.3%	?	17.9%	-0.7	-1.8%	-7.8
Cc1ccc(NC(=O)CN2C(=O)NC(C)(CCc3ccccc3)C2=O)cc1 (centres undefined)	-18.0%	1.2%	15.2%	-15.8	9.0%	-1.8
O=c1[nH]c(=S)n(-c2ccc(Br)cc2)c(O)c1C=Nc1ccc(N2CCOCC2)cc1	33.7%	0.4%	-43.2%	0.0	-12.3%	15.5*
Nc1nncn1C(=O)CCc1ccccc1	4.9%	-2.8%	-15.0%	20.5	-4.9%	9.3*
COc1ccc(NC(=O)NNC(=O)COc2ccc3cc(Br)ccc3c2)c(OC)c1	29.2%	-0.1%	-16.0%	-3.4	2.6%	1.0
SMILES	AMA1-RON2 inh	AmpC inh detg	AmpC inh no detg	Shiga toxin inh	SARS PLpro yeast	Cycloheximide cs
CCCn1c(-c2ccc[nH]c2=O)nc2cc(C)c(C)cc21	-13.9%	-5.0%	4.5%	72.2*	-0.5%	38.2*
C/C(=N\NC(=O)c1ccc(O)cc1)c1cccc(NC(=O)c2ccccc2C)c1	32.4%	1.3%	-28.7%	28.1*	-2.9%	25.3*
O=C(OCc1ccccc1)c1cccc(-c2nnc(-c3ccccc3)o2)c1	21.2%	0.9%	-12.5%	5.6	-3.8%	-4.7
c1ccc(-c2ncc(CSc3nncn3-c3ccccc3)s2)cc1	-9.7%	6.5%	18.0%	18.9	-4.0%	6.2
COc1ccccc1N1CCN(CC(=O)Nc2cccc(F)c2)CC1	-2.5%	?	41.8%	-10.5	1.1%	-3.2
CCCCn1c(O)c(/C=N/NC(=O)c2ccncc2)c(=O)[nH]c1=O	22.3%	-0.7%	-20.5%	18.0	0.1%	7.5
Nc1ccccc1-c1nnc(-c2ccccc2N)n1N	26.7%	3.3%	-8.7%[2.29 µM]	57.4*	-1.4%	37.8*
C/C(=N\Nc1nc2ccc(Cl)cc2o1)c1ccccc1	72.5%	8.9%	-30.8%	73.5*	-1.8%	26.7*
CCOc1ccc2nc(Cl)sc2c1	-2.6%	-6.9%	5.3%	13.3	-8.2%	6.6
CCCCCn1cnc2sc(-c3ccccc3)cc2c1=O	0.0%	2.4%	-27.4%	61.0*	-5.2%	47.3*
CN(C)/C=C1\C(=O)N(c2ccc([N+](=O)[O-])cc2)N=C1c1ccccc1	-11.8%	-10.1%	-51.4%	93.1*	-18.7%	31.6*
Cc1cc(NC(=O)CSc2nnc3c4c(C)c(C)sc4ncn23)no1	16.0%	-9.3%	-11.3%	-5.6	-2.7%	-3.6
O=[N+]([O-])c1cccc(S(=O)(=O)c2ccc(N3CCCCC3)c([N+](=O)[O-])c2)c1	-29.5%	-4.9%	-43.7%	17.0	-3.3%	-4.5
C/C(=N\NC(=S)Nc1ccccc1C)C1Cc2ccccc2C(=O)O1 (centres undefined)	72.1%	-2.9%	-25.6%	45.5	0.1%	40.5*
Cc1cc(C)cc(N(CC(=O)NCc2ccco2)C(=O)c2snc(C(N)=O)c2N)c1	-3.2%	-3.3%	-14.9%	35.8*	-1.1%	32.7*
Cc1cc(C)n(-c2ccc(C(=O)NC3CCCCC3)cc2)n1	-12.1%	8.1%	-6.7%	39.7*	-7.0%	21.0
CCOc1ccc(C)cc1-n1nc2ccccc2n1	-4.6%	?	-6.8%	18.7	1.3%	20.1*
CC(C)=CCc1c2c(c3occ(-c4ccc(O)cc4)c(=O)c3c1O)C=CC(C)(C)O2	0.3%	-1.4%	15.8µM*	-6.4	?	-0.8
CCC(c1nnc(SCc2nc3ccccc3s2)n1Cc1ccccc1)N(C)C (centres undefined)	-5.9%	-5.7%	67.1%	56.2*	1.2%	31.5*
CCOc1ccc(Nc2oc(-c3ccc(Cl)cc3)nc2C#N)cc1	18.5%	6.8%	-24.6%	33.8	-7.2%	9.8*
COc1ccc(CCC(=O)Nc2nc3ccccc3[nH]2)cc1	-1.1%	?	-1.5%	42.2	-4.0%	18.8*
CC(=O)c1ccc(Nc2nc3ccc(C)cc3n3cnnc23)cc1	19.0%	-3.1%	4.4%	28.5	-0.4%	16.6*
COc1cc(CN2CCN(C(=O)CC(C)C)CC2)cc(OC)c1O	-20.8%	-18.1%	6.2%	1.5	4.3%	-4.4
NC(=O)c1c(NC(=O)c2cccs2)sc2c1CCCCCC2	-10.6%	-8.6%	3.3%	55.3	?	30.3*

Screening data: PubChem, National Center for Advancing Translational Sciences (NCATS)
